Data taken from PubChem BioAssay (Tox21).
Results filed as inconclusive are left out. Where a call stands in place of a potency, no number is given. Active and inactive are the calls of the source. Calls follow the shape of the dose curve; as a rule, active = well fitted cell-killing curve with a large enough effect in the repeat runs; inconclusive = weak or mixed curves, or effect the other way; inactive = flat fitted curve, though single readings scatter.

Columns and labels:
[1] = cAMP Responsive Elements (CRE) small molecule antagonists, cell-based qHTS assay: qHTS cell viability counter screen (AID 2060913); also: nearly all actives have a fitted effect of over 40% in size
Outline: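 HEK293T CRE-bla, 2,000 cells/well, 18 h preincubation; cpd in DMSO + NKH477 0.25 uM final, 3 h 37 C/5% CO2; LiveBLAzer 2 h RT, then CellTiter-Glo 30 min RT, luminescence.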

[2] = cAMP Responsive Elements (CRE) small molecule agonists, cell-based qHTS assay: qHTS cell viability counter screen (AID 2060914); also: potency is read from the fitted curve at half-maximal effect;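 also: viability read after 3 h of compound exposure; nearly all actives have a fitted effect of over 50% in size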
Outline: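 HEK 293T CRE-bla; DMEM + 10% dialyzed FBS, 25 mM HEPES; 18 h pre-incubation; compound 3 h, 37 °C/5% CO2; CellTiter-Glo added after reporter read; luminescence after 30 min RT.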

SMILES	Potency [1]	Potency [2]
CCOC(=O)NNc1nncc2ccccc12	inactive	inactive
C1CCOC1	inactive	inactive
O=C1CCCCCCCCCCCCCCCO1	inactive	inactive
CC12CCC(C1)C(C)(C)C2O (stereo unspecified)	inactive	inactive
NC(N)=N/N=C/c1c(Cl)cccc1Cl	inactive	inactive
CCn1c(=O)c2c(nc(/C=C/c3ccc(OC)c(OC)c3)n2C)n(CC)c1=O	inactive	inactive
Nc1cnn([C@@H]2O[C@H](CO)[C@@H](O)[C@H]2O)c(=O)n1	inactive	970 nM (active)
O=C(O)c1cn(C2CC2)c2cc(Cl)c(F)cc2c1=O	inactive	inactive
C=C(C)C(=O)OCCOC(=O)CC(C)=O	inactive	inactive
CC(=O)OC(C(=O)c1ccccc1)c1ccccc1 (stereo unspecified)	inactive	inactive
Cc1ccc(C(=O)O)o1	inactive	inactive
COc1cc(O)cc(O)c1	inactive	inactive
O=S(=O)(O)c1ccccc1O	inactive	inactive
NC12CC3CC(CC(C3)C1)C2	inactive	inactive
Oc1ccc2c(c1)Cc1ccccc1-2	inactive	inactive
COC(=O)CCC(=O)O	inactive	inactive
Nc1ccc(S(=O)(=O)NC(=O)c2ccccc2)cc1	inactive	inactive
O=C1c2ccccc2C(=O)c2c1ccc(O)c2O	inactive	inactive
CCC(=O)OC(C)(C)C1CC=C(C)CC1 (stereo unspecified)	inactive	inactive
Cc1c(O)cccc1O	inactive	inactive
Cc1nc2ccc(Cl)cc2[nH]1	inactive	inactive
CCCCCC=O	inactive	inactive
CCc1cccc(C)c1N	inactive	inactive
